Results taken from PubChem BioAssay AID1159580 (chemical genetic matrix, 2015).
“And” between values parts separate entries of the source, which are not always exact repeats. Equal entries are not always repeated. About 2,000 (36%) of roughly 5,500 compounds were called active. Not shown: some 18% with an inconclusive outcome. No stated cut-off is given here; in the data, active means normalized growth mostly below about 0.91 (no sharp cut-off); inconclusive means no clear call, values can overlap the other calls; inactive means mostly above about 0.92. This is one part of the list.

Test: chemical genetic growth profiling, strain panel (AID 1159580);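 further: tested at 20 µM; growth read once vehicle control cultures reached saturation at 30 °C; 1 = growth at the plate median or of vehicle wells; lower values mean less growth of the strain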
Settings: S. cerevisiae deletion strains, growth OD

Measured: normalized growth

NCCc1ccc(O)c(O)c1
inactive: locus YAL013W, strain DEP1, active compounds read low 1 and 0.968 | locus YAL021C, strain ccr4, active compounds read low 1.01 | locus YAL026C, strain drs2, active compounds read low 1 | locus YAL030W, strain snc1, active compounds read low 1.01 | locus YAL040C, strain CLN3, active compounds read low 0.983 | locus YBL061C, strain skt5, active compounds read low 0.998 | locus YBR009C, strain hhf1, active compounds read low 0.978 | locus YBR021W, strain FUR4, active compounds read low 0.999 | locus YBR023C, strain chs3, active compounds read low 1 | locus YBR171W, strain sec66, active compounds read low 0.997 | locus YBR229C, strain ROT2, active compounds read low 1 | locus YBR231C, strain swc5, active compounds read low 0.997 | locus YBR279W, strain paf1, active compounds read low 1 | locus YCL011C, strain gbp2, active compounds read low 0.981 | locus YCL016C, strain dcc1, active compounds read low 0.991 | locus YCL029C, strain bik1, active compounds read low 0.965 | locus YCL061C, strain MRC1 (second series), active compounds read low 0.997 | locus YCL061C, strain MRC1, active compounds read low 0.987 | locus YCL069W, strain vba3, active compounds read low 0.981 | locus YCR088W, strain abp1, active compounds read low 0.995 | locus YDL005C, strain med2, active compounds read low 1 | locus YDL035C, strain GPR1, active compounds read low 1.01 | locus YDL040C, strain nat1, active compounds read low 1.01 | locus YDL074C, strain BRE1, active compounds read low 0.978 | locus YDL101C, strain DUN1, active compounds read low 0.988 | locus YDL134C, strain PPH21, active compounds read low 1.04 | locus YDL185W, strain tfp1, active compounds read low 0.979 | locus YDL192W, strain arf1, active compounds read low 0.995 | locus YDR001C, strain nth1, active compounds read low 1 | locus YDR069C, strain doa4, active compounds read low 0.999 | locus YDR101C, strain arx1, active compounds read low 1.01 | locus YDR137W, strain rgp1, active compounds read low 1.03 | locus YDR150W, strain NUM1, active compounds read low 0.992 | locus YDR159W, strain sac3, active compounds read low 1.03 | locus YDR162C, strain NBP2, active compounds read low 1 | locus YDR195W, strain ref2 1.01 | locus YDR297W, strain sur2, active compounds read low 1 | locus YDR318W, strain mcm21, active compounds read low 0.988 | locus YDR334W, strain swr1, active compounds read low 0.996 | locus YDR335W, strain msn5, active compounds read low 1.01 | locus YDR363W, strain ESC2, active compounds read low 0.998 | locus YDR388W, active compounds read low 1 | locus YDR392W, strain spt3, active compounds read low 0.993 | locus YDR502C, strain sam2, active compounds read low 0.998 | locus YEL003W, strain gim4, active compounds read low 0.977 | locus YEL037C, strain rad23, active compounds read low 1 | locus YEL061C, strain CIN8 (second series), active compounds read low 1.02 | locus YEL061C, strain CIN8, active compounds read low 0.997 | locus YER002W, strain NOP16, active compounds read low 1.01 | locus YER015W, strain faa2, active compounds read low 1.02 | locus YER016W, strain bim1, active compounds read low 1 | locus YER110C, active compounds read low 0.984 | locus YER111C, strain swi4, active compounds read low 0.993 | locus YER155C, strain BEM2 (second series), active compounds read low 1 | locus YER155C, strain BEM2, active compounds read low 1 | locus YER167W, strain BCK2, active compounds read low 0.995 | locus YFR010W, strain ubp6, active compounds read low 0.984 | locus YGL078C, strain dbp3, active compounds read low 1 | locus YGL086W, strain mad1, active compounds read low 0.998 | locus YGL167C, strain pmr1, active compounds read low 1.02 | locus YGL173C, strain kem1, active compounds read low 0.98 | locus YGL227W, strain vid30, active compounds read low 1 | locus YGL240W, strain doc1, active compounds read low 1.01 | locus YGL248W, strain PDE1, active compounds read low 0.961 | locus YGL253W, strain hxk2, active compounds read low 0.989 | locus YGR135W, strain pre9, active compounds read low 0.95 | locus YGR229C, strain SMI1, active compounds read low 1.02 | locus YGR252W, strain gcn5, active compounds read low 1.01 | locus YHR013C, strain ard1, active compounds read low 0.993 | locus YHR027C, strain rpn1, active compounds read low 1 | locus YHR030C, strain SLT2, active compounds read low 1 and 1.04 and 1.03 | locus YHR079C, strain IRE1 (second series), active compounds read low 0.994 | locus YHR079C, strain IRE1, active compounds read low 1.03 and 1.04 | locus YHR094C, strain hxt1, active compounds read low 0.996 | locus YHR129C, strain ARP1, active compounds read low 1.01 | locus YHR142W, strain chs7, active compounds read low 1 | locus YHR200W, strain rpn10, active compounds read low 0.994 | locus YIL066C, strain RNR3, active compounds read low 0.987 | locus YIL073C, strain SPO22, active compounds read low 0.891 | locus YIL125W, strain kgd1, active compounds read low 1 | locus YIR030C, strain dcg1, active compounds read low 0.982 | locus YJL092W, strain hpr5, active compounds read low 1.01 | locus YJL095W, strain BCK1 (second series), active compounds read low 1.01 | locus YJL095W, strain BCK1, active compounds read low 0.972 and 1.03 | locus YJL115W, strain asf1, active compounds read low 1.01 | locus YJL129C, strain trk1, active compounds read low 0.998 | locus YJL134W, strain LCB3, active compounds read low 1 | locus YJL154C, strain vps35, active compounds read low 1.01 | locus YJL164C, strain tpk1, active compounds read low 1.01 | locus YJL166W, strain qcr8, active compounds read low 1 | locus YJL168C, strain set2, active compounds read low 1.01
